This note sets out measurements from PubChem BioAssay (NCATS).

Records with an inconclusive call do not appear. Calls of active or inactive are those of the source. Calls come from the whole dose curve; as a rule, active = well fitted cell-killing curve with a large enough effect; inconclusive = small, poorly fitted or top-dose-only effect, or effect the other way; inactive = no such curve, though single readings can be large or run the other way. Starred links: 1 amine or outer side, 2 acyl side, 3 side chain; linkers in the order of their positions; H or OH if unused. Positions of bridges follow the written chain, without caps; N, C: chain ends. Non-standard residues stand in square brackets, D forms with d. Residues, ends and D or L forms follow the SMILES beside them. Chains are numbered I, II in the order given. Actinocin(9to1) = Cc1c2oc3c(C)ccc(C(=O)[*:1])c3nc-2c(C(=O)[*:2])c(N)c1=O; NMeV = CN[CH](C(=O)O)C(C)C; Sar = CNCC(=O)O
Potency is the fitted concentration of half-maximal effect.

A short description of this assay: Quantitative High-Throughput drug screen in 47 multiple myeloma cell lines against the NCATS MIPE library collection: ARD_JJKsccE7 cell viability assay (AID 1918929). The note with it: ARD myeloma cell line viability, CellTiter-Glo, 48 h; series mostly up to 45.8 µM. From the text:
PI: Beverly A. Mock Ph.D.
Laboratory of Cancer Biology and Genetics,
Center for Cancer Research, National Cancer Institute,
National Institute of Health, Bethesda, Maryland
Drug resistance and disease progression are common in multiple myeloma (MM) patients, underscoring the need for new therapeutic combinations. […] We hypothesized that effective combinations would reduce MYC expression and enhance p16 activity. […] These preclinical data identify potentially useful drug combinations for evaluation in drug-resistant MM and reveal potential mechanisms of combined drug sensitivity.
Described herein is the primary MIPE qHTS used to cherrypick compounds. Validated compounds were then further tested for potential synergistic activiy.
[1] Peat TJ, Gaikwad SM, Dubois W, Gyabaah-Kessie N, Zhang S, Gorjifard S, Phyo Z, Andres M, Hughitt VK, Simpson RM, Miller MA, Girvin AT, Taylor A, Williams D, D'Antonio N, Zhang Y, Rajagopalan A, Flietner E, Wilson K, Zhang X, Shinn P, Klumpp-Thomas C, McKnight C, Itkin Z, Chen L, Kazandijian D, Zhang J, Michalowski AM, Simmons JK, Keats J, Thomas CJ, Mock BA. Drug combinations identified by high-throughput screening promote cell cycle transition and upregulate Smad pathways in myeloma. Cancer Lett. 2023 Aug 1;568:216284. doi: 10.1016/j.canlet.2023.216284. Epub 2023 Jun 24. PMID: 37356470; PMCID: PMC10408729.
SEQUENCE No. (e.g., 1, 2, 3, etc.); […] (e.g., Cells, Incubation, Reagent, etc.); VALUE and DESCRIPTION.
1; Cells; 5 uL; white, solid bottom 1536-well Greiner assay plate.
2; Compounds; 23 nL; Kalypsis pin tool (Wako USA) equipped with a 1536-well pin head to transfer to the assay plates.
3; Incubation; 48 hours; 37C incubation.
4; Reagent;5uL; CellTiter Glo (Promega).
5; Detector; 425V; Luminescence; Viewlux PerkinElmer.
NOTES (numbers refer to Sequence numbers above)
1. The cell-based screening methods employed in this study were like those previously published. Briefly, the corresponding myeloma cell lines were screened in 1,536-well plates with 500 cells, 5-uL per well for inhibition of cell viability (assessed by measuring ATP levels with CellTiterGlo).
2. NCATS MIPE 4.0 library of approved and investigational drugs were added using the Kalypsis pin tool. Wells treated with DMSO only for 100% viability and media only wells for 0% viability were used as controls.
3. The assay plates were covered and incubated for 48 hours in a 37C, 5% CO2 incubator with controlled humidity.
4. After 48 hours, CellTilter-GloTM luminescent substrate mix (Promega) reagent was added to the assay plate and plates we incubated for 5 min at room temperature.
5. Signal was measured as median relative luminescence units on a ViewLux (PerkinElmer) multiplate reader.
[1] Heske CM, Davis MI, Baumgart JT, Wilson K, Gormally MV, Chen L, Zhang X, Ceribelli M, Duveau DY, Guha R, Ferrer M, Arnaldez FI, Ji J, Tran HL, Zhang Y, Mendoza A, Helman LJ, Thomas CJ. Matrix Screen Identifies Synergistic Combination of PARP Inhibitors and Nicotinamide Phosphoribosyltransferase (NAMPT) Inhibitors in Ewing Sarcoma. Clin Cancer Res. 2017 Dec 1;23(23):7301-7311. doi: 10.1158/1078-0432.CCR-17-1121. Epub 2017 Sep 12. PMID: 28899971; PMCID: PMC6636827.
Turning to `Cc1cc(O)c2c(c1)C(=O)c1cccc(O)c1C2=O`, the Potency entry is “inactive”.
`CC(C)OC(=O)[C@H](C)N[P@](=O)(OC[C@H]1O[C@@H](n2ccc(=O)[nH]c2=O)[C@](C)(F)[C@H]1O)Oc1ccccc1`: the Potency result is “inactive”.
With `O=C1c2c(O)cccc2[C@@H]([C@@H]2O[C@H](CO)[C@@H](O)[C@H](O)[C@H]2O)c2cc(CO)cc(O)c21` the entry was “inactive”; with `CCN(CC)CCNC(=O)c1c(C)[nH]c(C=C2C(=O)Nc3ccc(F)cc32)c1C`, 2.15 µM (active); with `C[C@@H]1CC[C@@]2(OC1)OC1CC3C4CC=C5CC(O)CCC5(C)C4CCC3(C)C1[C@@H]2C` (stereo not given in full), “inactive”.
The result for `O=C1NCCc2[nH]c(-c3ccncc3)cc21` reads 4.18 µM (active); that for `c1ccc(CNc2nc(NCc3ccccc3)c3ccccc3n2)cc1`, 18.7 µM (active).
Take `Cc1ccc2nc(NCCN)c3ncc(C)n3c2c1`: the Potency was 9.35 µM (active).
Turning to `CC(=O)[C@]1(O)Cc2c(O)c3c(c(O)c2[C@@H](O[C@H]2C[C@H](N)[C@@H](O)[C@H](C)O2)C1)C(=O)c1ccccc1C3=O`, the Potency is 3.32 µM (active).
Regarding `COc1cccc2c1C(=O)c1c(O)c3c(c(O)c1C2=O)C[C@@](O)(C(C)=O)C[C@H]3O[C@H]1C[C@H](N)[C@H](O)[C@H](C)O1`, the Potency is 0.235 µM (active).
With `CCNC(=O)Nc1ccc(-c2nc3c(c(N4CCOC[C@H]4C)n2)CCN(C2COC2)C3)cc1` the figure was 1.05 µM (active); with `CC(C=CC=C(C)C=CC1=C(C)CCCC1(C)C)=CC=CC=C(C)C=CC=C(C)C=CC1=C(C)CCCC1(C)C`, 20.9 µM (active).
For the molecule `C=CC[C@@H]1C=C(C)C[C@H](C)C[C@H](OC)[C@H]2O[C@@](O)(C(=O)C(=O)N3CCCC[C@H]3C(=O)O[C@H](C(C)=C[C@@H]3CC[C@H](O)[C@H](OC)C3)[C@@H](C)[C@@H](O)CC1=O)[C@@H](C)C[C@@H]2OC`, the Potency is 2.09 µM (active).
The result for `CN(C)CC(=O)N1CCC(c2ccc(NC(=O)c3ncc(C#N)[nH]3)c(C3=CCCCC3)c2)CC1` reads 3.32 µM (active).
The result for `Cc1cc(-c2nnc3n2CCCCC3)c(C)n1-c1ccccc1` reads “inactive”; that for `COc1ccc2c(c1OC)C(=O)OC2[C@H]1c2c(cc3c(c2OC)OCO3)CCN1C` (stereo not given in full), 0.0743 µM (active).
In the case of `CC(=O)OCC(=O)[C@@]1(O)CC[C@H]2[C@@H]3CCC4=CC(=O)CC[C@]4(C)[C@@H]3C(=O)C[C@@]21C`, the Potency entry is “inactive”.
Turning to `Oc1ccc([C@@H]2Oc3ccc(O)cc3[C@@H]3CCC[C@@H]32)cc1`, the Potency entry was “inactive”.
The result for `Oc1ccc(-c2ccc(-c3cc(Nc4cccc(CNC5CC5)c4)n[nH]3)cc2)c(O)c1` reads 1.18 µM (active).
With `CCCCCCCCc1ccc(CCC(N)(CO)CO)cc1` the figure was 14.8 µM (active); with `CCc1nc(-c2cccc(C)c2)c(-c2ccnc(NC(=O)c3ccccc3)c2)s1`, 20.9 µM (active).
With `Cn1cc(C=CC(=O)c2cccc(F)c2)cc1C=CC(=O)NO` the figure was 16.6 µM (active); with `OCCNC1CCCc2c1[nH]c1ccc(-c3ccccc3)cc21` (stereo not given), 26.4 µM (active); with `Cc1c2oc3c(C)ccc(C(=O)NC4C(=O)NC(C(C)C)C(=O)N5CCCC5C(=O)N(C)CC(=O)N(C)C(C(C)C)C(=O)OC4C)c3nc-2c(C(=O)NC2C(=O)NC(C(C)C)C(=O)N3CCCC3C(=O)N(C)CC(=O)N(C)C(C(C)C)C(=O)OC2C)c(N)c1=O` (stereo not given) (I: TVP[Sar][NMeV] / II: TVP[Sar][NMeV]; ester I:1-I:C, II:1-II:C; linker I:N-II:N via Actinocin(9to1); configuration not given here), “inactive”.
Turning to `O=C(Nc1nnc(-c2ccco2)o1)c1cc(-c2ccccc2)nc2ccccc12`, the Potency was 18.7 µM (active).
`C[C@H](NC(=O)C(C#N)=Cc1cccc(Br)n1)c1ccccc1`: the Potency is 11.8 µM (active).
With `CON=C(C(=O)N[C@@H]1C(=O)N2C(C(=O)O)=C(Cn3ccc(=N)n3CCO)CS[C@H]12)c1csc(N)n1` the entry was “inactive”; with `COc1cc2c(Nc3ccc(Cl)c(Cl)c3F)ncnc2cc1OCC1C[C@@H]2CN(C)C[C@H]2C1`, 13.2 µM (active).
The result for `CC1=C(C(=O)Nc2cc3cn[nH]c3cc2F)C(c2ccc(Cl)cc2F)N=C(c2ccnc(Cl)c2)N1` (stereo not given) reads 20.9 µM (active); that for `C=CCNC1=C2C[C@@H](C)C[C@H](OC)[C@@H](O)[C@@H](C)C=C(C)[C@H](OC(N)=O)[C@@H](OC)C=CC=C(C)C(=O)NC(=CC1=O)C2=O`, 0.0935 µM (active).
The result for `COC(=O)[C@H](CCCN=C(N)N)NS(=O)(=O)c1ccc(C)cc1` reads “inactive”.
`CCOc1cc2ncc(C#N)c(Nc3ccc(OCc4ccccn4)c(Cl)c3)c2cc1NC(=O)C=CCN(C)C`: the Potency is 0.662 µM (active).
With `O=C(C=CC=Cc1ccc2c(c1)OCO2)N1CCCCC1` the entry was “inactive”; with `CCc1cnn2c(NCc3ccc[n+]([O-])c3)cc(N3CCCC[C@@H]3CCO)nc12`, 0.0235 µM (active); with `CCc1cc(C(C)=NOCc2ccc(C3CCCCC3)c(C(F)(F)F)c2)ccc1CN1CC(C(=O)O)C1`, 4.69 µM (active).
With `CN(C)CCN1C(=O)c2cccc3cc(N)cc(c23)C1=O` the figure was 29.6 µM (active); with `COc1ccc(C(C)=O)c(O)c1`, “inactive”; with `CCC(C=C[C@@H]1OC(=O)C=C[C@H]1C)=C[C@H](C)CC=CC(C)=C[C@@H](C)C(=O)[C@@H](C)[C@H](O)[C@@H](C)CC(C)=CC(=O)O`, 0.0349 µM (active).
The result for `C[C@H](O)[C@@H]1C(=O)N2C(C(=O)O)=C(S[C@@H]3CN[C@H](CNS(N)(=O)=O)C3)[C@@H](C)[C@@H]12` reads “inactive”; that for `C[C@]12C=CC(=O)N[C@@H]1CC[C@H]1[C@H]3CC[C@@H](C(=O)Nc4cc(C(F)(F)F)ccc4C(F)(F)F)[C@@]3(C)CC[C@@H]12`, “inactive”.
